In PubChem BioAssay (NCATS):
Results filed as inconclusive are left out. Calls of active or inactive are those of the source. Calls come from the whole dose curve; as a rule, active = well fitted cell-killing curve with a large enough effect; inconclusive = small, poorly fitted or top-dose-only effect, or effect the other way; inactive = no such curve, though single readings can be large or run the other way.

Test: Quantitative High-Throughput drug screen in 47 multiple myeloma cell lines against the NCATS MIPE library collection: KHM11_PLB cell viability assay (AID 1918962); note: nearly all actives have a fitted effect of over 35% in size
Conditions: KHM11 myeloma cell viability, CellTiter-Glo ATP luminescence, 48 h; series mostly up to 45.8 µM; viability, % of DMSO control: at the top concentration
In short: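 CellTiter-Glo luminescence (ATP) after 48 h compound exposure, 37C/5% CO2; 500 cells/well; MIPE 4.0 approved/investigational drugs pinned in; DMSO = 100%, media only = 0% viability.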
Potency is the fitted concentration of half-maximal effect.

Structure (SMILES) | viability, % of DMSO control | Potency
CC(C)N(CCNC(=O)CN1CCCC1=O)C(C)C | 108% (inactive) | –
CC[C@@]1(O)C(=O)OCc2c1cc1n(c2=O)Cc2cc3ccccc3nc2-1 | – | 0.235 µM (active)
CCOC(=O)c1c(C(C#N)=CN)c2ccc(Cl)c(Cl)c2n1C | 88.6% (inactive) | –
COc1ccc2c(c[n+](C)c3c4cc5c(cc4ccc23)OCO5)c1OC | – | 6.62 µM (active)
O=S(=O)(CC1CS1)c1ccc(Oc2ccccc2)cc1 (stereo not given) | – | 14.8 µM (active)
CCOP(=O)(OCC)C(C)NC(=O)N(CCCl)N=O (stereo not given) | 111% (inactive) | –
C[C@]12CCC(=O)C(O)=C1CC[C@@H]1[C@H]3CCC(=O)[C@@]3(C)CC[C@@H]12 | 92.9% (inactive) | –
O=C(N[C@H]1CN2CCC1CC2)c1ccc(Cl)cc1 | 132% (inactive) | –
O=S(=O)(F)Cc1ccccc1 | – | 9.35 µM (active)
CN(C)[C@@H]1C(=O)C(C(N)=O)=C(O)[C@@]2(O)C(=O)C3=C(O)c4c(O)cccc4[C@@](C)(O)[C@H]3[C@H](O)[C@@H]12 | – | 7.43 µM (active)
C[C@H]([C@H](O)CCC(C)(C)O)[C@H]1CC[C@@]2(O)C3=CC(=O)[C@@H]4C[C@@H](O)[C@@H](O)C[C@]4(C)[C@@H]3CC[C@]12C | 116% (inactive) | –
CCC(=O)OC1CCC2C3CCC4=CC(=O)CC[C@@]4(C)C3CC[C@]12C (stereo not given in full) | 126% (inactive) | –
O=c1[nH]c2ccccc2n1C1CCN(Cc2ccc(-c3[nH]c4cc5ncnc5cc4nc3-c3ccccc3)cc2)CC1 | 55.3% (inactive) | –
CC(C)N[C@@H]1CCn2c(=O)[nH]c3cccc(c32)[C@@H]1O | – | 13.2 µM (active)
c1ccc2c(CN3CCNCC3)cccc2c1 | 117% (inactive) | –
